Data published in PubChem BioAssay AID559 (PCMD, 2006).
The campaign covered roughly 62,000 compounds. About 100 (0.2%) were called active. Many of the other results were omitted from the sample, so actives are more common in it than they were. A number with no mark means an inactive call. Cut-off read from the data, not from the text of the source: active = inhibition above about 20%; inactive = the rest.

molecular target: DNA-directed RNA polymerase subunit beta (Escherichia coli (strain K12)) (UniProt P0A8V2); test: bacterial RNA polymerase transcription inhibition – biochemical (AID 559);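 note: 0% = enzyme without compound and 100% = no enzyme blank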; settings: E. coli RNA polymerase, fluorescence transcription assay; stronger effect = higher value;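 tested at 10 µM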
Sequence (P0A8V2 whole entry, looked up): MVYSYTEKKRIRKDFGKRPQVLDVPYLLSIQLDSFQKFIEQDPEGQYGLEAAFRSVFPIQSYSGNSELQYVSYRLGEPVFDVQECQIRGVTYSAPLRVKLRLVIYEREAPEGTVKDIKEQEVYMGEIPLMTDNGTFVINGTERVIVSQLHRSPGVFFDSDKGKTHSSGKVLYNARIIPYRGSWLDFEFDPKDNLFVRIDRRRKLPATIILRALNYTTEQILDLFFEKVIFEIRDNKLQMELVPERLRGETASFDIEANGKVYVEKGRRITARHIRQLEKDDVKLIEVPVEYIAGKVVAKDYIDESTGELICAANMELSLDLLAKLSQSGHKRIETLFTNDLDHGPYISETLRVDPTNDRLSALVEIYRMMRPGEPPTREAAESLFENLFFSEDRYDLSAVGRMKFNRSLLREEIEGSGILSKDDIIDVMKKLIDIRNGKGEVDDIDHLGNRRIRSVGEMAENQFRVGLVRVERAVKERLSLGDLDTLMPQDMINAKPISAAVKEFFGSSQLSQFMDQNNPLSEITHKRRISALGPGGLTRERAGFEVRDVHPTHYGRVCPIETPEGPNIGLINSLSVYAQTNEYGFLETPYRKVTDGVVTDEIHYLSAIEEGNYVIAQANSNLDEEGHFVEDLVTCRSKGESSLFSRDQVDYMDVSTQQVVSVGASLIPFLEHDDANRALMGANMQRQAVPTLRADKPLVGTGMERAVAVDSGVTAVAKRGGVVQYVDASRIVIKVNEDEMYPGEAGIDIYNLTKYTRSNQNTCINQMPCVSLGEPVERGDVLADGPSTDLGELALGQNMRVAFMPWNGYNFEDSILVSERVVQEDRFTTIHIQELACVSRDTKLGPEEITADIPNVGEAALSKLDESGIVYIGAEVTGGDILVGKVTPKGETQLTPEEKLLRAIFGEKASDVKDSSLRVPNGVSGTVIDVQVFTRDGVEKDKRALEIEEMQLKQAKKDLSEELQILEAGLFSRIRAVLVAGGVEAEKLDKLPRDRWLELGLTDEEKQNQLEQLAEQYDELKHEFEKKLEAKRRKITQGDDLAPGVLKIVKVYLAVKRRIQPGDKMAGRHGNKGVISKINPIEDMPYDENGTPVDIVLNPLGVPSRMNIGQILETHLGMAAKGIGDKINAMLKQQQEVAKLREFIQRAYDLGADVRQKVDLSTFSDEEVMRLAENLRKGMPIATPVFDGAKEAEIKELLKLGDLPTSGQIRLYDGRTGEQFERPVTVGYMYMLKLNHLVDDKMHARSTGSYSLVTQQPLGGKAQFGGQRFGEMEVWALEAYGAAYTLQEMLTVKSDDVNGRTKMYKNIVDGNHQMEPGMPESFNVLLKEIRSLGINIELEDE

Q: With `CC(C)(C)NC(=O)NC(=O)COC(=O)Cn1c(C(F)(F)F)nc2ccccc21` as the compound, how does the inhibition read?
A: -0.99%

Q: Which inhibition does the source give for `CCOC(=O)CC1C(=O)NCCN1C(=O)COc1ccc(Br)cc1C` (stereo not drawn) here?
A: 4.26%

Q: Which inhibition does the source give for `O=C(Cn1nc(C(F)(F)F)c2c1CCC2)NCc1ccc(F)cc1` here?
A: -0.7%

Q: For `Cc1ccc(C)c(NS(=O)(=O)c2cc(Br)cnc2N)c1`, which inhibition is on record?
A: -0.25%

Q: `C=C(Br)CN1CCN(CC(=C)Br)CC1` was tested. Which inhibition did it give?
A: 5.48%

Q: With `Cc1ccc(NC(=O)c2cc(-c3ccc(C)o3)nc3ccccc23)nc1` as the compound, how does the inhibition read?
A: 2.57%

Q: For `CN(C)/C=C1/C(=O)Nc2ccccc21`, which inhibition is on record?
A: 12.9%

Q: How did the inhibition turn out when `CC1=C(C)CC2C(=O)N(c3cccc4ccccc34)C(=O)C2C1` (stereo not drawn) was run?
A: 5.39%

Q: With `CC1CC(C)CN(CC(=O)Nc2ccc(S(N)(=O)=O)cc2)C1` (stereo not drawn) as the compound, how does the inhibition read?
A: 4.05%

Q: Which inhibition does the source give for `O=C(CSc1ncccn1)NCCc1ccccc1` here?
A: 1.73%

Q: Which inhibition does the source give for `CCCOc1ccc(NC(=O)C2CCCNC2=O)cc1` (stereo not drawn) here?
A: 2.77%

Q: How did the inhibition turn out when `COc1ccc(OC)c(C2N(c3ccccn3)C(=O)C3CCCN32)c1` (stereo not drawn) was run?
A: 5.57%

Q: Which inhibition does the source give for `COc1c(C)cccc1C(=O)Nc1cc(Cl)ccc1N1CCOCC1` here?
A: 5.92%

Q: `CCOC(=O)c1ccc(NC(=O)CSc2ncccn2)cc1` was tested. Which inhibition did it give?
A: 18.1%

Q: With `COc1ccc(CNC(=O)c2c(C)cc(=O)oc2C)cc1OC` as the compound, how does the inhibition read?
A: 8.6%

Q: For `O=C(NCc1cccs1)C1CCN(S(=O)(=O)c2ccc3c(c2)OCCO3)CC1`, which inhibition is on record?
A: 7.85%

Q: For `COCCN(C(=O)CCC(=O)Nc1ccccn1)C(C(=O)NCCC(C)C)c1ccc(OC)cc1` (stereo not drawn), which inhibition is on record?
A: 9.79%

Q: Which inhibition does the source give for `Cc1nnc(NC(=O)CSc2nccn2-c2cccc(C)c2C)s1` here?
A: 8.46%

Q: Which inhibition does the source give for `CC(C)N(C(=O)Cn1c(SCC(=O)N2CCN(c3ccccc3)CC2)nc2ccccc21)C(C)C` here?
A: 5.85%

Q: With `Cc1nc(NC(CC(C)C)C(=O)O)c2nc(C)oc2n1` (stereo not drawn) as the compound, how does the inhibition read?
A: -1.28%

Q: Which inhibition does the source give for `NC(CSC12CC3CC(CC(C3)C1)C2)C(=O)O` (stereo not drawn) here?
A: 4.34%

Q: For `CCCS(=O)(=O)Nc1c(C(=O)O)[nH]c2ccccc12`, which inhibition is on record?
A: 8.57%

Q: How did the inhibition turn out when `Cc1ccsc1C(=O)OCC(=O)c1cc2ccccc2o1` was run?
A: 8.68%

Q: Which inhibition does the source give for `Clc1ccc(C2CC(c3cccs3)n3ncnc3N2)cc1Cl` (stereo not drawn) here?
A: 3.31%

Q: Which inhibition does the source give for `O=C(CCCN1C(=O)CCC1=O)Nc1ccc(Cl)c(C(F)(F)F)c1` here?
A: -1.3%

Q: For `C=CCNC(=O)C1CC=CCC1C(=O)O` (stereo not drawn), which inhibition is on record?
A: -0.09%

Q: Which inhibition does the source give for `COc1ccc(Br)cc1/C=N/n1c(C)nnc1C` here?
A: 11.2%

Q: With `CCC(=O)Nc1cccc(NC(=O)CSc2nnnn2C2CCCC2)c1` as the compound, how does the inhibition read?
A: 9.82%

Q: With `CCCCOC(=O)NCN1C(=O)C2C3C=CC(C3)C2C1=O` (stereo not drawn) as the compound, how does the inhibition read?
A: 0.68%

Q: For `Cc1ccc(C2CC(c3cccc(Br)c3)n3nc(N)nc3N2)cc1` (stereo not drawn), which inhibition is on record?
A: 8.67%

Q: Which inhibition does the source give for `CC(=O)Oc1cccc(N2C(=O)C3CC=C(Cl)CC3C2=O)c1` (stereo not drawn) here?
A: 9.02%

Q: With `COc1ccccc1C1/C(=C(/O)c2ccc(C)cc2)C(=O)C(=O)N1Cc1ccco1` (stereo not drawn) as the compound, how does the inhibition read?
A: 10.3%

Q: `COc1ccc(Cl)cc1S(=O)(=O)Nc1cccc(C(=O)O)c1` was tested. Which inhibition did it give?
A: 4.26%

Q: How did the inhibition turn out when `CSc1nc2ccc(S(=O)(=O)N3CCc4ccccc43)cc2s1` was run?
A: 0.59%

Q: Which inhibition does the source give for `COc1ccc(OC)c(NC(=O)CC(Cc2ccccc2OC)C(=O)O)c1` (stereo not drawn) here?
A: 4.42%

Q: For `NS(=O)(=O)c1cc2c(cc1Cl)NC(C(Cl)Cl)NS2(=O)=O` (stereo not drawn), which inhibition is on record?
A: 8.21%

Q: With `Cc1nn(C)c(C)c1S(=O)(=O)N1CCc2ccccc21` as the compound, how does the inhibition read?
A: 27.2% (active)

Q: For `O=C(COC(=O)c1ccccc1C(=O)c1ccccc1)c1ccco1`, which inhibition is on record?
A: 4.61%

Q: How did the inhibition turn out when `COCCNC(=O)CN1C(=O)CSc2ncccc21` was run?
A: 2.28%

Q: Which inhibition does the source give for `O=C(O)C1OC(C(=O)O)C2C1C(F)(F)C2(F)F` (stereo not drawn) here?
A: 3.61%

Q: For `CCCCCCn1c(SCC(=O)c2ccccc2)nc2c1c(=O)[nH]c(=O)n2C`, which inhibition is on record?
A: -4.3%

Q: For `COCCOC(=O)C1=C(C)NC(=O)NC1c1ccc(Cl)cc1` (stereo not drawn), which inhibition is on record?
A: 7.31%

Q: How did the inhibition turn out when `Cc1ccc(S(=O)(=O)N2C3C=CC(C3)C2C(=O)O)cc1` (stereo not drawn) was run?
A: 8.4%

Q: `Cc1cccc(C2c3c(n(C)c(=O)n(C)c3=O)N=C3c4ccccc4C(=O)C32)c1` (stereo not drawn) was tested. Which inhibition did it give?
A: 8.94%

Q: How did the inhibition turn out when `Cc1cc(C(=O)COC(=O)CCCN2C(=O)c3ccccc3C2=O)c(C)n1C` was run?
A: 4.5%

Q: For `CC1CCCN(c2ccc(C(=O)NCCc3ccccc3)cn2)C1` (stereo not drawn), which inhibition is on record?
A: 9.14%

Q: Which inhibition does the source give for `COc1ccc(-c2nc(CS(=O)CC(=O)NCc3cccnc3)c(C)o2)cc1OC` (stereo not drawn) here?
A: -0.41%

Q: Which inhibition does the source give for `CC(=O)c1cccc(NC(=O)N2CCCC2C(=O)NCCC(C)C)c1` (stereo not drawn) here?
A: 6.83%
